GLD-1 TGE inh: GLD-1/TGE RNA complex disruptors, primary screen, biochemical, fluorescence polarization | inhibition, % at 5.96 µM | Female germline-specific tumor suppressor gld-1 (Caenorhabditis elegans), Q17339 | purified GLD-1 + fluorescein TGE RNA | 320,000 compounds, 0.44% hits;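 active means percent inhibition above a per-plate cutoff, the plate mean of test compounds plus 3 SD, cut at about 30% in these data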
Bim-Mcl-1: inhibitors of Bim peptide binding to Mcl-1, primary screen, biochemical, bead-based flow cytometry, multiplex. Bim peptide-Mcl-1 binding. inhibition, % at 10 µM. 190,000 compounds, 0.1% hits. AID 1009, 2008; in the data active means inhibition above about 40%
MCL1 BIM primary: inhibitors of MCL1 binding to BIM-BH3, primary screen, biochemical, fluorescence polarization | Induced myeloid leukemia cell differentiation protein Mcl-1 (Homo sapiens), Q07820 | GST-MCL1 / FITC-Bim-BH3 fluorescence polarization | inhibition, % at 10.9 µM | 320,000 compounds, 0.68% hits | AID 2057, 2009;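 active means inhibition above the mean inhibition of all tested compounds plus 3 SD, set per campaign, cut at about 40% in these data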;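 further: higher means more loss of mP so more displacement of Bim peptide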
BCLXL inh: inhibitors of human Bcl-xL, primary screen, biochemical, fluorescence polarization, HTS; Bcl-2-like protein 1 (Homo sapiens), Q07817; GST-Bcl-xL / FITC-Bim BH3 peptide fluorescence polarization; inhibition, % at 10.9 µM; AID 2129, 2009; 320,000 compounds, 0.7% hits;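 active means inhibition above the mean of all tested compounds plus 3 SD, cutoff set per campaign, cut at about 30% in these data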;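 further: inhibitors lower millipolarization by displacing the labeled peptide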
Target sequence (Q07817 whole entry, looked up): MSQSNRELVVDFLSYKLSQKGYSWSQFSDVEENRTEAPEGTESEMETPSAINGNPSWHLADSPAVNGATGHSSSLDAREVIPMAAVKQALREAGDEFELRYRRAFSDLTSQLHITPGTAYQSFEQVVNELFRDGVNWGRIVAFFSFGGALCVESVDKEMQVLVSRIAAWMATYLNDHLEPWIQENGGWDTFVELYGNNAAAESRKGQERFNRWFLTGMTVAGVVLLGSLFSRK
Mcl1 Bid PPI: Mcl-1/Bid binding inhibitors, primary screen, biochemical, TR-FRET, 1536-well. Induced myeloid leukemia cell differentiation protein Mcl-1 (Homo sapiens), Q07820. inhibition, % at 21.7 µM. TR-FRET Mcl-1/Bid-Dy647 peptide binding. 220,000 compounds, 0.97% hits;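 active means compounds that cut the binding signal by more than half at the single screening dose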;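 further: His-tagged Mcl-1 with europium anti-His antibody binding Bid BH3 peptide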
Mcl1 Noxa PPI: Mcl-1/Noxa binding inhibitors, primary screen, biochemical, TR-FRET, 1536-well; Induced myeloid leukemia cell differentiation protein Mcl-1 (Homo sapiens), Q07820; TR-FRET Mcl-1/Noxa peptide binding, 2 h; inhibition, % at 21.7 µM; 220,000 compounds, 1.5% hits;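 active means compounds that cut the protein-peptide binding signal by more than 50% relative to plate controls in a single-dose test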;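 further: His-tagged Mcl-1 with rhodamine Noxa BH3 peptide and terbium anti-His antibody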
GLD-1 TGE cf: GLD-1/TGE RNA binding inhibitors, retest, confirmation, biochemical, fluorescence polarization, triplicate | AID 2459, 2010 | 550 compounds, 10% hits | inhibition, % at 5.96 µM | GLD-1/FL-TGE RNA fluorescence polarization | shares compounds with GLD-1 TGE inh;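 active means average inhibition across triplicates above the hit cutoff set in the primary screen, cut at about 32% in these data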
A number is an active result; . = inactive; / = no result shown. A selection: hits, their analogues and other compounds. The true share with any hit is near 2.3%.

SMILES	GLD-1 TGE inh	Bim-Mcl-1	MCL1 BIM primary	BCLXL inh	Mcl1 Bid PPI	Mcl1 Noxa PPI	GLD-1 TGE cf
O=C1CCC(C(=O)N2CCCC2)CN1CCc1cccc(F)c1 (stereo unspecified)	.	/	.	.	/	/	/
Cc1cccc(OCC(=O)NNC(=O)c2ccc([N+](=O)[O-])cc2)c1	.	.	.	.	.	.	/
CCc1n[nH]c(=S)n1/N=C/c1cc(Br)c(O)c(OC)c1	56	/	.	.	.	.	.
CN1C[C@H](C(=O)NC2(C)OC3(O)[C@@H]4CCCN4C(=O)[C@H](Cc4ccccc4)N3C2=O)CC2c3cccc4[nH]cc(c34)C[C@H]21 (stereo partly specified)	33	/	.	36	/	/	.
c1cc2c3c(cccc3c1)C(N1CCOCC1)=N2	45	/	.	.	.	.	32
COc1cccc2c1C(=O)c1c(O)c3c(c(O)c1C2=O)C[C@@](O)(C(C)=O)C[C@@H]3O[C@H]1C[C@H](N)[C@H](O)[C@H](C)O1	/	.	/	/	.	.	/
Nc1cccc2c1C(=O)N(CC(=O)NC13CC4CC(CC(C4)C1)C3)C2=O	37	.	.	32	.	.	.
COc1ccc(C(=O)NCc2nnc(SCC(=O)Nc3cc(OC)ccc3OC)o2)cc1	.	/	.	.	/	/	/
CC(/C=C/c1ccc(N(C)C)cc1)=N\N=C1\NC(=O)CC(C(=O)Nc2ccccc2)S1 (stereo unspecified)	33	.	.	.	.	.	.
O=C(O)CC(NC(=O)C(F)(F)F)c1ccc2c(c1)OCO2 (stereo unspecified)	.	.	.	.	.	.	/
CCC1=[N+](C)CCn2c(C)ccc21	.	.	.	.	.	.	/
Cn1cc(/C=N\O)nc2c(=O)n(-c3ccccc3)c(=O)nc1-2	35	.	.	36	.	.	.
CCN(CC)S(=O)(=O)c1ccc(N2CCOCC2)c(NC(=O)Cc2cccc3ccccc23)c1	.	.	.	.	.	.	/
COc1cccc(C(=O)NN2CC(O)=C(c3nc4ccccc4s3)C2=N)c1	31	.	.	.	.	.	.
CC1CN(C2=Nc3cccc4cccc2c34)CC(C)O1 (stereo unspecified)	47	.	.	38	.	.	36
CC(=O)Nc1cccc(C(=O)NC2CCCc3c2cnn3-c2cc(C)cc(C)c2)c1 (stereo unspecified)	58	/	.	.	/	/	.
O=S(=O)(c1ccc(C2CCCCC2)cc1)N1CCOCC1	.	.	.	.	.	.	/
COC(=O)CN1C(=O)N/C(=C/c2ccc(C)o2)C1=O	62.9	.	.	.	.	.	.
CCOC(=O)CSc1nnc(Cc2cc(=O)[nH]c(=O)[nH]2)n1-c1ccc(Cl)cc1	38	.	.	.	.	.	.
CCOC(=O)C1CCCN(S(=O)(=O)c2ccc(S(=O)(=O)N3CCCC3)cc2)C1 (stereo unspecified)	38	/	.	.	/	/	.
O=C(NC1CCCC1)c1cc2c(=O)n3ccccc3nc2s1	.	/	.	.	/	/	/
CCOC(=O)C1=C(C)N(C)C(=O)NC1c1cccc([N+](=O)[O-])c1 (stereo unspecified)	.	/	.	.	/	/	/
Cc1ccc(S(=O)(=O)N[C@H](C(=O)Oc2ccc3c(C(F)(F)F)cc(=O)oc3c2)c2ccccc2)cc1	50	.	45	45	.	.	44
CSCCCNC(=S)Nc1cccc(S(=O)(=O)NC2=NCCC2)c1	.	.	.	.	.	.	/
Cc1ccc(CNC(=O)c2c(-c3ccccc3Cl)noc2C)cc1	.	/	.	.	/	/	/
CC(=O)N1CCN(C2=Nc3cccc4cccc2c34)CC1	43	.	.	37	.	.	38
Cc1cnc(C(=O)Nc2ccccc2-c2ccc(C)o2)cn1	42	.	.	36	.	.	.
O=C(O)c1cc(O)ccc1N=Nc1ccccc1	.	/	.	.	.	.	/
CCSc1ncc(/C=N/Nc2ccccc2)n1C	.	.	.	.	.	.	/
